Common to all, as to set-up: scale not given: direction of the effect not stated beside the values
Assay [1] deals with Protein translocase subunit SecA (Escherichia coli (strain K12)) (UniProt P10408). Briefly: Assay to Identify E. coli SecA ATPase Inhibitors. Particulars: 30 µM. The format is functional.
The target of assay [2] is T1, Ubiquitin-activating enzyme e1, putative (Leishmania donovani (strain BPK282A1)) (UniProt E9BSI1).
T1 sequence (whole entry): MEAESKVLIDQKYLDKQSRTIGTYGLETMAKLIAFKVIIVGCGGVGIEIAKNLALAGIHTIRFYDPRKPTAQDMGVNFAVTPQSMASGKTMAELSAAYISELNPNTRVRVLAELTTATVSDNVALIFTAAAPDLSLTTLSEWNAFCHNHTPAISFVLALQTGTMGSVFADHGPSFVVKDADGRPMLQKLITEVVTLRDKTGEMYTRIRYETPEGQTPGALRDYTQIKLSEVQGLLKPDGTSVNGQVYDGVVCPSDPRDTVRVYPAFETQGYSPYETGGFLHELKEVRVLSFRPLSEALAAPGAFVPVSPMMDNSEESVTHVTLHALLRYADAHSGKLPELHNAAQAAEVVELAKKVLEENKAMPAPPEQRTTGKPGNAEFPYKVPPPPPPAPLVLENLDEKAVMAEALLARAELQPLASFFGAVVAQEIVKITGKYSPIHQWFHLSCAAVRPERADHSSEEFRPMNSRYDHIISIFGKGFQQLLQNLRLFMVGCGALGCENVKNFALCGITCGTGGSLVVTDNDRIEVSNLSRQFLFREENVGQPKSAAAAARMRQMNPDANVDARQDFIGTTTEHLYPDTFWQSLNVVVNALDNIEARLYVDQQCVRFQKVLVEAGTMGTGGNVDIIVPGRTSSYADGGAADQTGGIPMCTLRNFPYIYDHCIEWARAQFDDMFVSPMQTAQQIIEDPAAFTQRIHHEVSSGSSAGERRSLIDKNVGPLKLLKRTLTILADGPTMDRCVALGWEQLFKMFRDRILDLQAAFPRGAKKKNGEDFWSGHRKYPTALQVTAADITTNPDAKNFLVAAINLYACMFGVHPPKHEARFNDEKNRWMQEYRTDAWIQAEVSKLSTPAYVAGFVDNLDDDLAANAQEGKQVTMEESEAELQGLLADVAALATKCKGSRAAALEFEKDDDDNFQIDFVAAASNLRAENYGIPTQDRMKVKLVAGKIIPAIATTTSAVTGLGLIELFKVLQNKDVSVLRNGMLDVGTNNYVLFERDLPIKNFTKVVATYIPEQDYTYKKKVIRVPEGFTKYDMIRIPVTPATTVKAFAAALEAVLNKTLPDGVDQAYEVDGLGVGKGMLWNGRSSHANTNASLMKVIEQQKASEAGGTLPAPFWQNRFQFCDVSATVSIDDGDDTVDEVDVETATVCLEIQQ
Briefly: Leishmania donovani Ubiquitin Activating Enzyme (LdE1). The format is functional. Particulars: 30 µM.

In assay [3] the target is AMP-activated protein kinase, AMPK (Homo sapiens) (UniProt P54646+O43741+P54619+Q9UGJ0+Q9Y478+Q13131+Q9UGI9). The assay is described as follows: AMP-dependent Kinase enzyme assay. An in vitro enzyme assay that detects ADP turnover that is directly proportional to AMPK activity. This uses naive AMPK that is activated during the assay with MK-8722. The format is functional. Particulars: 30 µM.

Assay [4] has as its target Sialic acid-binding Ig-like lectin 9 (Homo sapiens) (UniProt Q9Y336). The assay is described as follows: Hs-Siglec9 ALPHAscreen SOP 20170721. Particulars: 10 µM.
The subject of the next assay is Trypanosoma cruzi. The assay is described as follows: Trypanosoma cruzi phosphomannomutase and mannose-1-phosphate guanylyltransferase assay. It is filed as functional. Particulars: 10 µM.
For assay [5], the target named is T2, Arginase-2, mitochondrial (Homo sapiens) (UniProt P78540).
T2 sequence (whole entry): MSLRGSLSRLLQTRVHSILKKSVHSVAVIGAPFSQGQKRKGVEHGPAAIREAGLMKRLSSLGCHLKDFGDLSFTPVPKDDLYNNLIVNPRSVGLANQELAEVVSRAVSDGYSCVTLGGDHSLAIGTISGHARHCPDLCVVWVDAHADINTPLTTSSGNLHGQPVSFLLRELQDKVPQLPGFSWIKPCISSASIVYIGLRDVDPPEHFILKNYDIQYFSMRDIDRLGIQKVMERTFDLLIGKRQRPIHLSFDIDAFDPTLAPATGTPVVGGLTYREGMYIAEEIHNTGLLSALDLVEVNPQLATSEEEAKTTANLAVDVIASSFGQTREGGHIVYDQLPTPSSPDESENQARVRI
The assay is described as follows: in vitro enzyme assay to detect the production of urea directly proportional to the activity of Arginase II. Also: in the data most compounds retested in dose-response had high values. It is filed as functional. Particulars: 33.3 µM.

Assay [6] has as its target T3, Proteasome subunit beta (Trypanosoma cruzi) (UniProt O96673).
T3 sequence (whole entry): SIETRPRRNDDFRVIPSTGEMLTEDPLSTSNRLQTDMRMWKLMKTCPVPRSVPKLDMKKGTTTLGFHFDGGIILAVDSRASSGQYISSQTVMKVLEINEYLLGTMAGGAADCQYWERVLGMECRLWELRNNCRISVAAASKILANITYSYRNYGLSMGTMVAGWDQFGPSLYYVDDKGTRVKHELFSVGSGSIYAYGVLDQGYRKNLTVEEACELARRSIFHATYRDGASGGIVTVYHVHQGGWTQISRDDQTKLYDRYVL
The assay is described as follows: Trypanosoma cruzi proteasome chymotrypsin-like activity (TcProtChymo) assay. Also: in the data most compounds retested in dose-response had high values. Particulars: 9.37 µM. It is filed as functional.

A further assay is filed under the species Homo sapiens. The assay is described as follows: To identify inhibition of the IFN signalling (Jak-Stat) pathway via expression of an eGFP reporter gene under the control of an IFN-stimulated response element (ISRE) containing MxA promoter. Particulars: 30 µM. The format is functional.
For assay [7], the target named is T4, Tyrosyl-tRNA synthetase, putative (Trypanosoma cruzi (strain CL Brener)) (UniProt Q4DSP6).
T4 sequence (whole entry): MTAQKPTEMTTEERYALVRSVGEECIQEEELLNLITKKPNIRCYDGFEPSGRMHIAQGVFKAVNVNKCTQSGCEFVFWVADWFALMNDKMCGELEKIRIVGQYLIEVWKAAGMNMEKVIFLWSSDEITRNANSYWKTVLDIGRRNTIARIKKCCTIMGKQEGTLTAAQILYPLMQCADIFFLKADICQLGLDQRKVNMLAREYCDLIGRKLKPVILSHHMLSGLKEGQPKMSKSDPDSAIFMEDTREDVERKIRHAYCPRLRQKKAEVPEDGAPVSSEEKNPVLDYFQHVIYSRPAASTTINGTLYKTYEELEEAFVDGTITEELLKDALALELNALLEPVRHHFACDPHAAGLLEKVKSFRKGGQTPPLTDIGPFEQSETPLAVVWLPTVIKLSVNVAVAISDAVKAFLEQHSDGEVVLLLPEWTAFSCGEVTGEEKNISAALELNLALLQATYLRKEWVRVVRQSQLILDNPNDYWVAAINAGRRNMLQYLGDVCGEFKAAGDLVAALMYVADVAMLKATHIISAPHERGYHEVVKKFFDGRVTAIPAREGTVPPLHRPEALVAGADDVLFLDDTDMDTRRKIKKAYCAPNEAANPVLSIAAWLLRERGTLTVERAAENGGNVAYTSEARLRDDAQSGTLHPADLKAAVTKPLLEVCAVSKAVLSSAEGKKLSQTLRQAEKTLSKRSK
Briefly: Trypanosoma cruzi tyrosyl tRNA synthetase (TcYRS) _High Tyrosine SOP. Also: in the data most compounds retested in dose-response had high values. The format is functional. As to conditions: 30 µM.

Assay [8] deals with T4, Tyrosyl-tRNA synthetase, putative (Trypanosoma cruzi (strain CL Brener)). The assay is described as follows: Trypanosoma cruzi tyrosyl tRNA synthetase (TcYRS) SOP. The format is functional. Particulars: 30 µM.
Assay [9] deals with Chromo domain-containing protein 1 (Saccharomyces cerevisiae (strain ATCC 204508 / S288c) (Baker's yeast)) (UniProt P32657). The assay is described as follows: ScCHD-1 Enzyme Inhibition Assay. Also: in the data most compounds retested in dose-response had high values. The format is functional. As to conditions: 30 µM.
Sequence of Chromo domain-containing protein 1 (Saccharomyces cerevisiae (strain ATCC 204508 / S288c) (Baker's yeast)) (P32657 whole entry, the tested form may be a part): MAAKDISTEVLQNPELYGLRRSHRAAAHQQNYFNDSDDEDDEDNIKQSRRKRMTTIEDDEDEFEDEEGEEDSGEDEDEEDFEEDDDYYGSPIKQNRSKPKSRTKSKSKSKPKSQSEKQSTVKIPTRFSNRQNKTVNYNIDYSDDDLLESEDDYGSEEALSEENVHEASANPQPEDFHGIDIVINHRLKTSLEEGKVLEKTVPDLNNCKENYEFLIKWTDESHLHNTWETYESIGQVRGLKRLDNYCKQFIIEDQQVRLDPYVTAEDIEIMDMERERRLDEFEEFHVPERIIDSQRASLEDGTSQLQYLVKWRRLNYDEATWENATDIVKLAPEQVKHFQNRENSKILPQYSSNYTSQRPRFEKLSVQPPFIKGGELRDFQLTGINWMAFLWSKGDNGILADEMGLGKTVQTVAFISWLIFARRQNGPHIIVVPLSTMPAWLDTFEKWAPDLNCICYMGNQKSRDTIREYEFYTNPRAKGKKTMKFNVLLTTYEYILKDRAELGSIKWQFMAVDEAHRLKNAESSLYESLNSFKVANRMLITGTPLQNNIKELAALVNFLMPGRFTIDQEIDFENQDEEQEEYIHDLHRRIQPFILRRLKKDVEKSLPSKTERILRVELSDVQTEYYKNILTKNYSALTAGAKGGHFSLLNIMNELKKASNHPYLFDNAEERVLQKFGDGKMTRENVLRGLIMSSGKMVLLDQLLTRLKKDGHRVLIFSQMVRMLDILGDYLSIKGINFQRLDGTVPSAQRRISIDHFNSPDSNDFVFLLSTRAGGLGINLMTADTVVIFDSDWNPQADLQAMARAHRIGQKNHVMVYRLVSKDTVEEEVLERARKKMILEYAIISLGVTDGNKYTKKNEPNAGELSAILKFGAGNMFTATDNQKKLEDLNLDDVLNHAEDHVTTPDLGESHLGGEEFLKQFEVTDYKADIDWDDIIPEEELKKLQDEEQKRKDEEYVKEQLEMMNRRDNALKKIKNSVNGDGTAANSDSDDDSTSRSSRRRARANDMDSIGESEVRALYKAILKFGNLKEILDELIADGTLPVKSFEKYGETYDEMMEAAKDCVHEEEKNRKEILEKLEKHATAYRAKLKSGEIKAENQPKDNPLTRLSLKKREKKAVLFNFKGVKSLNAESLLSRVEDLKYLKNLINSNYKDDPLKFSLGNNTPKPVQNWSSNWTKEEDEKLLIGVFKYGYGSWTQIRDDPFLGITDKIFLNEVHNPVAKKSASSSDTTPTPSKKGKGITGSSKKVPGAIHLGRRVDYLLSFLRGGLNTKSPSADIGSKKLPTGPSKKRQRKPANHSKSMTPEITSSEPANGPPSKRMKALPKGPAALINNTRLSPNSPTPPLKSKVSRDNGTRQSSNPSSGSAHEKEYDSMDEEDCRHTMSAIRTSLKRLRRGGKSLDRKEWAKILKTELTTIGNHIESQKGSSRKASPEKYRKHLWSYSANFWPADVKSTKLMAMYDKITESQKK

For some of these results: Entries with a potency or affinity are not part of this list.

Sequence of Sialic acid-binding Ig-like lectin 9 (Homo sapiens) (Q9Y336 whole entry): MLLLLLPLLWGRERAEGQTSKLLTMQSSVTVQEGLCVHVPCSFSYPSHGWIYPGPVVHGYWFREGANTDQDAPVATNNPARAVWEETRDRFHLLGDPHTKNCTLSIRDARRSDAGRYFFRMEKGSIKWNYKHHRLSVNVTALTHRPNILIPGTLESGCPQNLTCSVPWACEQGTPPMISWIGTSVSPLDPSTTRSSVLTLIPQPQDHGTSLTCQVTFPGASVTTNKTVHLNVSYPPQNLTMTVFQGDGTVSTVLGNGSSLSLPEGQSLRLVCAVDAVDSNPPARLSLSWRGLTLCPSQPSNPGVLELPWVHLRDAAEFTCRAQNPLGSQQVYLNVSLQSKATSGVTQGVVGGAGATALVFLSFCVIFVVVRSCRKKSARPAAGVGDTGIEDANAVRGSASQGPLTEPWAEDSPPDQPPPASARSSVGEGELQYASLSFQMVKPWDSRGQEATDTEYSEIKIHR
Sequence of Protein translocase subunit SecA (Escherichia coli (strain K12)) (P10408 whole entry): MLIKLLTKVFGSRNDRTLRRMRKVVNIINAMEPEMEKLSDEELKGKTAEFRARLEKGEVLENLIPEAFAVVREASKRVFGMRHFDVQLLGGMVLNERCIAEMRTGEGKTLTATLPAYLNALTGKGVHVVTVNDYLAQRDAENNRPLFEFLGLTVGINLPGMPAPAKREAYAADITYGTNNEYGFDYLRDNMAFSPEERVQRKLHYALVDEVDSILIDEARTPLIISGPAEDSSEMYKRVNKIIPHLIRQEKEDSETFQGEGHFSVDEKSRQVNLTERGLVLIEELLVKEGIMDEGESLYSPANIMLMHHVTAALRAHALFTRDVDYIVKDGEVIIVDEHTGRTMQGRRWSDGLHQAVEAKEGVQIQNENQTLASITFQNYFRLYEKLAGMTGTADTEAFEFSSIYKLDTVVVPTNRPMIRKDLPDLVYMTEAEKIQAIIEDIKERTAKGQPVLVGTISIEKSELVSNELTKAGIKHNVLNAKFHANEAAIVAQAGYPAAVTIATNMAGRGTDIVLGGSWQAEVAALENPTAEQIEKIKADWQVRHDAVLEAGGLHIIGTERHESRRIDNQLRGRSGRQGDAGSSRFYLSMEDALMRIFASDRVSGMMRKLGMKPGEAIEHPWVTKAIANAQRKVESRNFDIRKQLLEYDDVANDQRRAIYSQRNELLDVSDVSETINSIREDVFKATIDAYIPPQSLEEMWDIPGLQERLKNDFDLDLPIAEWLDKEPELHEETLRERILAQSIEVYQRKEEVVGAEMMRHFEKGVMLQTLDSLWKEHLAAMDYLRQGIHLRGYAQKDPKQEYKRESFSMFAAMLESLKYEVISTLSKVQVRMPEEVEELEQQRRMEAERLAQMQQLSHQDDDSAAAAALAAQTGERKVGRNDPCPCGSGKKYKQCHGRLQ

Consider `COc1cccc(Cc2nnc(SC3CCOC3=O)o2)c1` (stereo not drawn), for which the Percent Effect was -4.53% in [1]; -2.67% in assay [2]; -9.71% in assay [3]; 15.1% in assay [4]; 2.04% in the assay with Trypanosoma cruzi; 0.521% in assay [5]. For the same compound, the Percent Effect in assay [6] is 5.41%; in the assay filed under Homo sapiens, 5.46%; in [7], -4.92%; in assay [8] it was 8.64%; in assay [9], -2.72%.
With `CCCNC(=O)NC(=O)CN(CC(C)O)c1ccccc1` (stereo not drawn), the Percent Effect in assay [1] was -3.79%; in assay [2], 10.4%; in assay [3], 2.88%; in [4] it was -6.45%; with Trypanosoma cruzi, 6.95%; in assay [5], -0.632%. Besides, the Percent Effect in [6] is 6.22%; in the assay filed under Homo sapiens, -9.46%; in assay [7] it was 5.71%; in assay [8], 9.41%; in assay [9] it was 2.09%.
Take `CCn1cc(NC(=O)NCC(O)COc2cccc(F)c2)cn1` (stereo not drawn): the Percent Effect was 2.07% in assay [1]; 13.2% in assay [2]; -3.12% in assay [3]; 0.363% in assay [4]; -7.14% in the assay with Trypanosoma cruzi; 1.92% in assay [5]. Also, the Percent Effect in assay [6] was 6.68%; in the assay filed under Homo sapiens, 13.5%; in [7], 2.45%; in assay [8], 17.1%; in [9], -8.89%.
With `Cc1ncc(CN2Cc3ccccc3O[C@]3(CC[C@H](CO)CC3)C2)cn1`, the Percent Effect in assay [1] was -1.38%; in assay [2], 6.76%; in assay [3], 8.93%; in assay [4], 6.44%; with Trypanosoma cruzi, -2.57%; in assay [5], 0.696%. The Percent Effect was 0.78% in assay [6]; 8.08% in the assay filed under Homo sapiens; 3.23% in assay [7]; 9.09% in assay [8]; -4.96% in assay [9].
As for `CC(C)c1nn(C)c(N(C)C)c1CNCc1ccc2c(c1)OCO2`, the Percent Effect is -3% in assay [1]; 7.89% in assay [2]; -15.5% in assay [3]; 1.82% in [4]; -7% in the assay on Trypanosoma cruzi; 2.16% in [5]. The Percent Effect in [6] was -2.45%; in the assay filed under Homo sapiens, -9%; in [7], -0.493%; in assay [8], 11.1%; in assay [9], 0.321%.
With `CC(NC(=O)CSCC(=O)Nc1ccccc1)c1ccccc1` (stereo not drawn), the Percent Effect is -1.97% in assay [1]; 2.63% in assay [2]; -2% in assay [3]; -3.2% in assay [4]; -0.654% in the assay on Trypanosoma cruzi; 1.08% in assay [5]. Besides, the Percent Effect is -0.761% in assay [6]; -13.7% in the assay listed under Homo sapiens; 3.45% in assay [7]; 3.7% in assay [8]; 8.03% in [9].
As for `CN(Cc1nccs1)c1nc(-c2ccccn2)nc2c1CCNCC2`, the Percent Effect is -3.65% in assay [1]; -1.39% in assay [2]; -0.513% in assay [3]; -2.23% in assay [4]; 4.57% in the assay with Trypanosoma cruzi; -2.21% in assay [5]. In addition, the Percent Effect in assay [6] was 8.95%; in the assay filed under Homo sapiens, 11.4%; in [7] it was 10.5%; in assay [8] it was 12.8%; in assay [9], -1.22%.
Turning to `Cc1ccc(C(=O)N2CCN(Cc3nc(C(C)C)no3)CC2)c(=O)[nH]1`, the Percent Effect in [1] was -7.78%; in [2] it was 2.7%; in assay [3], -5.78%; in assay [4], 5.72%; in the assay on Trypanosoma cruzi, -4.36%; in assay [5], -2.77%. Also, the Percent Effect in assay [6] is -4.49%; in the assay filed under Homo sapiens, 13.8%; in assay [7], 1.98%; in [8], 1.22%; in [9], 7.95%.

Source of the values: ChEMBL document CHEMBL3988442, “University of Dundee, Small-Polar-MMV Screening Library” (2021).
